We go through 8 sequences from article PMC7862700, “An all-to-all approach to the identification of sequence-specific readers for epigenetic DNA modifications on cytosine”.

Holding throughout (assay): DAPPL (digital affinity profiling via proximity ligation, sequencing); 10 mM Tris-HCl pH 7.5, 50 mM NaCl, 1 mM DTT, 4% glycerol, room temperature, 30 min; GST-TFs on glutathione beads, 16-mer random dsDNA library, 0.1% formaldehyde crosslink after washing; high values mean tight binding
Conditions in all cases: protein: recombinant; tags: N-terminal GST; dsDNA, one strand shown

In one assay the target is T1, FLI1 (Homo sapiens, UniProt Q01543 1-452).
T1 sequence: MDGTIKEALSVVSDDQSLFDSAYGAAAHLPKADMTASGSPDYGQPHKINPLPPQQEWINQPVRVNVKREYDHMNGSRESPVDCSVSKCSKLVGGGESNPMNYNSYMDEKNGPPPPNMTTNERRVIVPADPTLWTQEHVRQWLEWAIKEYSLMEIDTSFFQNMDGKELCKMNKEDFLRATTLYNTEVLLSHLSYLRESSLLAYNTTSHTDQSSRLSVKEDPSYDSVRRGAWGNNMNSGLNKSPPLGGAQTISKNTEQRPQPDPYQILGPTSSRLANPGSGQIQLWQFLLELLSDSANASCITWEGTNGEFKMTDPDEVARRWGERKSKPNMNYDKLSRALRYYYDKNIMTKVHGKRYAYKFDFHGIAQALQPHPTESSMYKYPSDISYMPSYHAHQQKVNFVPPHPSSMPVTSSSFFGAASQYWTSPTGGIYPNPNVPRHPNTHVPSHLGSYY
An outline of the steps: (§1)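 Human transcription factors carrying a GST fusion were produced in yeast, bound to glutathione beads, tagged with DNA barcodes and pooled together with a tag-only sample. Each pool was held with 200 nmole of a random double-stranded 16-mer DNA library in Tris/NaCl/DTT/glycerol buffer for 30 min at room temperature, then washed, crosslinked in 0.1% formaldehyde, proximity-ligated with BsaI/T4 ligase (1 h, 37 °C), PCR-amplified and sequenced on an Illumina NextSeq500. Binding signal is the read frequency of each hexamer for a given factor divided by its frequency in the tag-only sample.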

A further assay has as its target T2, ELK1 (Homo sapiens, UniProt P19419 1-428).
T2 sequence: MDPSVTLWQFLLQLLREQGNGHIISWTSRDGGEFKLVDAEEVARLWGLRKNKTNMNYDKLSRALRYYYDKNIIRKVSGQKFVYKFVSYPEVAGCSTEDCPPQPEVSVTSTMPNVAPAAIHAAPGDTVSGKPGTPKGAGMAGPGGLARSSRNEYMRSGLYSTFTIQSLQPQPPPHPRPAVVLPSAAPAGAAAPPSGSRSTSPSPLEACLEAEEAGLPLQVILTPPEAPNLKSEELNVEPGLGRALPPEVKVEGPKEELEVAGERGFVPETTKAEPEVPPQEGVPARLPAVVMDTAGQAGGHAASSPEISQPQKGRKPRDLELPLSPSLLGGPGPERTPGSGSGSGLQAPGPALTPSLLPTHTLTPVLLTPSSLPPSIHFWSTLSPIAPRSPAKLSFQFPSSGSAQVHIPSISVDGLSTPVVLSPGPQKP
An outline of the steps: as §1

A further assay has as its target T3, GABPA (Homo sapiens, UniProt Q06546 1-454).
T3 sequence: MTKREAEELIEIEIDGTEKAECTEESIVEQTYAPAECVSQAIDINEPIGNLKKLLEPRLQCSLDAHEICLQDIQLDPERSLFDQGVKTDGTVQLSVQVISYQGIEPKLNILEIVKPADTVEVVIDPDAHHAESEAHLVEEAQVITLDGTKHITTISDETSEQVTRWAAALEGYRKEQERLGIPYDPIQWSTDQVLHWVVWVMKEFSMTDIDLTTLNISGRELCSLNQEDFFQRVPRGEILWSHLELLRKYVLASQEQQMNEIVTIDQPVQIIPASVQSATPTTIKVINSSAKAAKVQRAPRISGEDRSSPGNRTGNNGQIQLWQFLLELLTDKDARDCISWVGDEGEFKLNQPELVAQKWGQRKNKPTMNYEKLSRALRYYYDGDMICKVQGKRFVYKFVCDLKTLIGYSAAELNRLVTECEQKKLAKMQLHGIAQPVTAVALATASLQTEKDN
An outline of the steps: as §1

The next assay concerns the target T4, ERG (Homo sapiens, UniProt P11308 1-479).
T4 sequence: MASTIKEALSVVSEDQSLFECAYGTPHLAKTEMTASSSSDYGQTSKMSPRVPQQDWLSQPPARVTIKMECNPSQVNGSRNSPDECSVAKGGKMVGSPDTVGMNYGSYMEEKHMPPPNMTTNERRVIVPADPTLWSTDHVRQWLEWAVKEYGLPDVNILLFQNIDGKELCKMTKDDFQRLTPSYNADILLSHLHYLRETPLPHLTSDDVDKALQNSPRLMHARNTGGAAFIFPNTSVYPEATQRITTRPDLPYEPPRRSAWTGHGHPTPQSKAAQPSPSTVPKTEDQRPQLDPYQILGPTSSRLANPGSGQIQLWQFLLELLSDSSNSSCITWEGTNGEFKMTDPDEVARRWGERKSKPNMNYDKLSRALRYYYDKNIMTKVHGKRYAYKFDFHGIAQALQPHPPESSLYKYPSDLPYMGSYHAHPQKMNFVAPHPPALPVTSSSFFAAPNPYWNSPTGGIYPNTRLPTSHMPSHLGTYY
An outline of the steps:
as §1

For a further assay, the target named is ELF1 (Homo sapiens, UniProt P32519 1-619). An outline of the steps:
as §1

For another assay, the target named is T5, EHF (Homo sapiens, UniProt Q9NZC4 1-300).
T5 sequence: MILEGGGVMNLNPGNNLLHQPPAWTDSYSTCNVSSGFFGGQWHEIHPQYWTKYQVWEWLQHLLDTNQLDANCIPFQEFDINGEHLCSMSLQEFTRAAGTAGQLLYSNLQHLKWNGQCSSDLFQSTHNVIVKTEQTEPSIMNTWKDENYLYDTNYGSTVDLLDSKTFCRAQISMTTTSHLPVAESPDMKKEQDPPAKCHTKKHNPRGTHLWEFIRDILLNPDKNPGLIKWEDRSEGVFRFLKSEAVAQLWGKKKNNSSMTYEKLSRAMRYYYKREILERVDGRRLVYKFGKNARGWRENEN
An outline of the steps: as §1

The next assay deals with SPI1 (Homo sapiens, UniProt P17947 1-270). In outline:
as §1

The target of a further assay is SPIB (Homo sapiens, UniProt Q01892 1-262). In outline:
as §1

Another assay deals with T6, ELK3 (Homo sapiens, UniProt P41970 1-407).
T6 sequence: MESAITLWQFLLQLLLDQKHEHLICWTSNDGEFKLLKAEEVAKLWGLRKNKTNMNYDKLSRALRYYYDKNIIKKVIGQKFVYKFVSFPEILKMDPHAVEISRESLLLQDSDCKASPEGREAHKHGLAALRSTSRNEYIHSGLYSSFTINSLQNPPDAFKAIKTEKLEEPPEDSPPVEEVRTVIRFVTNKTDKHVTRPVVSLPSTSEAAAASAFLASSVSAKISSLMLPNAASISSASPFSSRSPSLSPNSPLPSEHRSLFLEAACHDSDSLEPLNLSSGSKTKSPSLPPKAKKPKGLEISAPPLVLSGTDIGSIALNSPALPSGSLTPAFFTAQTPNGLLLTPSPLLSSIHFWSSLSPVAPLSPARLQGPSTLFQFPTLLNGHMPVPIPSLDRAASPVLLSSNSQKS
An outline of the steps:
as §1

Sequence of SPIB (Q01892 whole entry): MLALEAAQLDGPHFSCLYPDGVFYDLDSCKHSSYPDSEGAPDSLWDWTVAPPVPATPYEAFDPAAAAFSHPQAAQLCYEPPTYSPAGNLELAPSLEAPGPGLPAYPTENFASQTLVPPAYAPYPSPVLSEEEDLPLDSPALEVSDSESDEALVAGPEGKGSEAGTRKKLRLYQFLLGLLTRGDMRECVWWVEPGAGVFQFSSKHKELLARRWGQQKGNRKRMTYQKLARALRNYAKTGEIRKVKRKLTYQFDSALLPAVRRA
Sequence of ELF1 (P32519 whole entry): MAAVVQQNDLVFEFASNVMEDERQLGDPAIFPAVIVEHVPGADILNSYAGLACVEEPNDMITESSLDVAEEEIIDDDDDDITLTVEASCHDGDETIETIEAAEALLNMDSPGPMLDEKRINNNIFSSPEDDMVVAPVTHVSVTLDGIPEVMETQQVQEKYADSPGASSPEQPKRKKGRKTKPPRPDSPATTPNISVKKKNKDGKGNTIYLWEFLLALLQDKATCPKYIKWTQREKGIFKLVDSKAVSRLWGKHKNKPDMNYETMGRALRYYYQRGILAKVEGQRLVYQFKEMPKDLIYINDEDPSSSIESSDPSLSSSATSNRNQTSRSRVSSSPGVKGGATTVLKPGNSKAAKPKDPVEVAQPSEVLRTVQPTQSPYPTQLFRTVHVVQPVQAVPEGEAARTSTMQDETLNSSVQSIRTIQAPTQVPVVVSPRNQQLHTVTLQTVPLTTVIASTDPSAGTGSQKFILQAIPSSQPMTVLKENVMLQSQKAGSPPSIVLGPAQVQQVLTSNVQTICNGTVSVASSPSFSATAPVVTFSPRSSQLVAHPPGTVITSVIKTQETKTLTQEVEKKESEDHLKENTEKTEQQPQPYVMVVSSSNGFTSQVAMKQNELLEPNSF

As to ATTCAT, the binding signal is 1.28 fold enrichment (6-mer frequency, TF over GST control) in the assay with FLI1; 1.12 fold enrichment (6-mer frequency, TF over GST control) with ELK1; 1.14 fold enrichment (6-mer frequency, TF over GST control) in the assay with GABPA; 1.16 fold enrichment (6-mer frequency, TF over GST control) with ERG; 1.16 fold enrichment (6-mer frequency, TF over GST control) in the assay with ELF1; 1.12 fold enrichment (6-mer frequency, TF over GST control) with EHF. Besides, the binding signal was 1.15 fold enrichment (6-mer frequency, TF over GST control) with SPI1; 1.21 fold enrichment (6-mer frequency, TF over GST control) in the assay with SPIB; 1.19 fold enrichment (6-mer frequency, TF over GST control) in the assay with ELK3.
TGACTT: the binding signal with FLI1 is 1.38 fold enrichment (6-mer frequency, TF over GST control); with ELK1, 1.5 fold enrichment (6-mer frequency, TF over GST control); with GABPA, 1.38 fold enrichment (6-mer frequency, TF over GST control); in the assay with ERG, 1.53 fold enrichment (6-mer frequency, TF over GST control); with ELF1 it was 1.44 fold enrichment (6-mer frequency, TF over GST control); with EHF it was 1.43 fold enrichment (6-mer frequency, TF over GST control). The binding signal in the assay with SPI1 is 1.68 fold enrichment (6-mer frequency, TF over GST control); with SPIB it was 1.52 fold enrichment (6-mer frequency, TF over GST control); in the assay with ELK3, 1.27 fold enrichment (6-mer frequency, TF over GST control).
Regarding TATTCT, the binding signal with FLI1 was 1.45 fold enrichment (6-mer frequency, TF over GST control); in the assay with ELK1, 1.28 fold enrichment (6-mer frequency, TF over GST control); with GABPA, 1.43 fold enrichment (6-mer frequency, TF over GST control); with ERG, 1.31 fold enrichment (6-mer frequency, TF over GST control); in the assay with ELF1 it was 1.33 fold enrichment (6-mer frequency, TF over GST control); with EHF, 1.39 fold enrichment (6-mer frequency, TF over GST control). The binding signal was 1.31 fold enrichment (6-mer frequency, TF over GST control) with SPI1; 1.19 fold enrichment (6-mer frequency, TF over GST control) with SPIB; 1.33 fold enrichment (6-mer frequency, TF over GST control) in the assay with ELK3.
For TAGATG, the binding signal in the assay with FLI1 is 1.28 fold enrichment (6-mer frequency, TF over GST control); in the assay with ELK1, 1.29 fold enrichment (6-mer frequency, TF over GST control); with GABPA, 1.27 fold enrichment (6-mer frequency, TF over GST control); in the assay with ERG, 1.27 fold enrichment (6-mer frequency, TF over GST control); in the assay with ELF1, 1.29 fold enrichment (6-mer frequency, TF over GST control); with EHF it was 1.26 fold enrichment (6-mer frequency, TF over GST control). Also, the binding signal with SPI1 was 1.3 fold enrichment (6-mer frequency, TF over GST control); with SPIB, 1.24 fold enrichment (6-mer frequency, TF over GST control); in the assay with ELK3 it was 1.31 fold enrichment (6-mer frequency, TF over GST control).
As for CTGCTA, the binding signal in the assay with FLI1 is 1.38 fold enrichment (6-mer frequency, TF over GST control); with ELK1 it was 1.53 fold enrichment (6-mer frequency, TF over GST control); in the assay with GABPA, 1.46 fold enrichment (6-mer frequency, TF over GST control); with ERG, 1.39 fold enrichment (6-mer frequency, TF over GST control); in the assay with ELF1, 1.47 fold enrichment (6-mer frequency, TF over GST control); with EHF, 1.5 fold enrichment (6-mer frequency, TF over GST control). Besides, the binding signal with SPI1 is 1.53 fold enrichment (6-mer frequency, TF over GST control); with SPIB it was 1.43 fold enrichment (6-mer frequency, TF over GST control); with ELK3, 1.42 fold enrichment (6-mer frequency, TF over GST control).
Regarding ACAATC, the binding signal in the assay with FLI1 is 1.08 fold enrichment (6-mer frequency, TF over GST control); with ELK1, 1.09 fold enrichment (6-mer frequency, TF over GST control); with GABPA, 1.19 fold enrichment (6-mer frequency, TF over GST control); in the assay with ERG, 1.16 fold enrichment (6-mer frequency, TF over GST control); with ELF1, 1.21 fold enrichment (6-mer frequency, TF over GST control); with EHF it was 1.13 fold enrichment (6-mer frequency, TF over GST control). For the same sequence, the binding signal was 1.12 fold enrichment (6-mer frequency, TF over GST control) in the assay with SPI1; 1.09 fold enrichment (6-mer frequency, TF over GST control) with SPIB; 1.13 fold enrichment (6-mer frequency, TF over GST control) with ELK3.
TCGACA: the binding signal was 1.38 fold enrichment (6-mer frequency, TF over GST control) with FLI1; 1.27 fold enrichment (6-mer frequency, TF over GST control) with ELK1; 1.43 fold enrichment (6-mer frequency, TF over GST control) with GABPA; 1.35 fold enrichment (6-mer frequency, TF over GST control) with ERG; 1.38 fold enrichment (6-mer frequency, TF over GST control) with ELF1; 1.21 fold enrichment (6-mer frequency, TF over GST control) with EHF. For the same sequence, the binding signal with SPI1 was 1.28 fold enrichment (6-mer frequency, TF over GST control); in the assay with SPIB, 1.25 fold enrichment (6-mer frequency, TF over GST control); in the assay with ELK3, 1.35 fold enrichment (6-mer frequency, TF over GST control).
Consider TTATGT, for which the binding signal with FLI1 was 1.3 fold enrichment (6-mer frequency, TF over GST control); in the assay with ELK1 it was 1.3 fold enrichment (6-mer frequency, TF over GST control); in the assay with GABPA, 1.27 fold enrichment (6-mer frequency, TF over GST control); with ERG, 1.31 fold enrichment (6-mer frequency, TF over GST control); with ELF1, 1.24 fold enrichment (6-mer frequency, TF over GST control); with EHF it was 1.28 fold enrichment (6-mer frequency, TF over GST control). In addition, the binding signal with SPI1 is 1.31 fold enrichment (6-mer frequency, TF over GST control); with SPIB, 1.32 fold enrichment (6-mer frequency, TF over GST control); in the assay with ELK3 it was 1.22 fold enrichment (6-mer frequency, TF over GST control).
